Measurements from ChEMBL document CHEMBL3988442, “University of Dundee, Small-Polar-MMV Screening Library” (2021).
In all, about 66,000 compounds went through this assay and about 960 (1.5%) showed an effect of 50% or more. The sample holds strong results, similar compounds and a random draw of the others, so the mix is not that of the screen.

System: Trypanosoma brucei
Assay: Trypanosoma brucei 72 hour study
Type: functional, organism-based
Design: scale not given: in the data most compounds retested in dose-response had high values

| SMILES | Percent Effect (30.3 µM, […]) [%] | Percent Effect (30 µM, 30.03 µM) [%] |
| --- | --- | --- |
| COCCNc1cc(C2CCCNC2)ccn1.Cl (stereo unspecified) | 9.179 |  |
| COc1cccc(Nc2nc(C3CCNCC3)c3ccccn23)c1.Cl | 24.37 |  |
| CCOC(=O)C1(Cc2ccccc2)CCCN(Cc2nccn2CC)C1 (stereo unspecified) | 95.74 |  |
| O=C(C1CCOCC1)N1CCO[C@H]2[C@H](OCc3ccncc3)CC[C@@H]21.O=C(O)C(F)(F)F |  | -17.19 |
| Cc1nc(CN2CCCC(C)(CO)C2)no1 (stereo unspecified) |  | -41.91 |
| CCn1c(CN2CCC(O)(c3ccc4c(c3)OCO4)CC2)cnc1SC.O=C(O)CC(O)(CC(=O)O)C(=O)O | -5.268 |  |
| c1ncn(CC2CCCN(Cc3noc(C4CC4)n3)C2)n1 (stereo unspecified) | -10.36 |  |
| COc1cccc(C(=O)N2C[C@H]3CC[C@@H]2CN(Cc2cscn2)C3)c1 |  | -1.998 |
| CCCNc1cc(-c2c[nH]nc2C2CCN(C(=O)C3CCC3)C2)ccn1 (stereo unspecified) | 99.71 |  |
| CN1CCN(C(=O)C2CCN(c3cccnn3)CC2)CC1 | -20.3 |  |
| Cc1nc(NC(=O)C2CCCN(C(=O)C3CC3)C2)sc1C (stereo unspecified) |  | -11.09 |
| O=C(N1CCCC1)N1C[C@H]2CCC[C@@]2(COCc2ccccn2)C1.O=C(O)C(F)(F)F | 8.939 |  |
| Cc1n[nH]cc1CNC1(c2ccc(Br)cc2)CC1 | -166.2 |  |
| C/N=C1/c2cc3cc(OC)ccc3n2CCN1Cc1ccccc1.Cl |  | 62.06 |
| COc1ccc(NC(=O)CCc2c(C)nc3cc(O)nn3c2C)cn1 |  | 73.91 |
| CN(CCO)CC1COCCN1C(=O)C1CCCCC1.O=CO (stereo unspecified) |  | -4.713 |
| CN(CCn1cnnc1)S(=O)(=O)c1ccc(C(F)(F)F)nc1 |  | -27.18 |
| O=C(O)C1CCCN1c1nc(-c2ccc(Cl)cc2)cc(C(F)(F)F)n1 (stereo unspecified) |  | -38.97 |
| O=C(CC1CC1)N1CC[C@H]2[C@@H]1CCC(=O)N2Cc1ccncc1.O=C(O)C(F)(F)F |  | -15.55 |
| CC(C)(C)SCC(=O)NCCc1csc(N2CCCC2)n1 |  | -0.8864 |
| Cc1cc(C(F)(F)F)nn1CC(C)C(=O)Nc1ccccn1 (stereo unspecified) | 13.6 |  |

| SMILES | Percent Effect (30.3 µM, […]) [%] | Percent Effect (30 µM, 30.03 µM) [%] |
| --- | --- | --- |
| Cc1ncc(CN2CCCC2)c2cc(C(=O)c3ccc(Br)cc3)oc12.Cl |  | -13.22 |
| CC(C)c1nnc2ccc(N3CCC(C(=O)Nc4nccs4)CC3)nn12 |  | 61.33 |
| COc1cc(CCC(=O)N2CCC(c3cc4ncccc4[nH]3)CC2)on1 | 13.01 |  |
| CN1CCCC1c1cc2cccnc2n1Cc1ccc(F)cc1.Cl (stereo unspecified) | -6.063 |  |
| CC(N)C(=O)N1CCC(Oc2cccc(C(F)(F)F)c2)CC1 (stereo unspecified) | 98.32 |  |
| Cc1cc(C)n(CC2CN(Cc3nc4ccccc4s3)CCO2)n1 (stereo unspecified) | 18.1 |  |
| CN1CC[C@]2(CN(CC3CCOC3)C[C@H]2c2ccccc2)C1=O.O=C(O)C(F)(F)F (stereo partly specified) | -23.92 |  |
| Cc1cnn(C2CN(Cc3noc(C4CC4)n3)C2)c1 | -128.4 |  |
| Cc1occc1C(=O)N1CCn2c(COCC3CC3)cnc2C1C (stereo unspecified) |  | 51.37 |
| Cc1c(Cl)cccc1S(=O)(=O)NCC(O)c1cccn1C (stereo unspecified) | 15.12 |  |
| O=C(Cc1cccc(F)c1)N1CCc2ncnc(NC3CC3)c2CC1.O=C(O)C(F)(F)F | -65.72 |  |
| Cc1oncc1C(=O)N1CC2CC1(C(=O)N(C)C)C2 | -15.18 |  |
| CC(C)CC1CC(=O)Nc2c1cnn2Cc1ccco1 (stereo unspecified) |  | -10.02 |
| CC(=O)N1CCC(c2n[nH]cc2-c2ccnc(N)c2)C1 (stereo unspecified) | -2.575 |  |
| C[C@@]1(O)CCN(Cc2cc[nH]n2)C[C@H]1Oc1cccc(F)c1 | 13.98 |  |
| CNc1cc(C)nc(N2C[C@H](C3CC3)[C@@H](N)C2)n1 |  | 85.5 |
| O=C(CCn1cccc1)N1CCc2[nH]nc(COc3ccccc3)c2C1 |  | -16.91 |
| CN(C)C(=O)CN1C(=O)CCC12CCN(Cc1cccs1)CC2.O=C(O)C(F)(F)F | -53.05 |  |
| CCSc1cncc(N2CCC(C(=O)NC(C)C(C)C)CC2)n1 (stereo unspecified) | 8.608 |  |
| CCS(=O)(=O)c1ccccc1N1CCC(NC(C)=O)CC1 |  | 4.915 |
| CN(C)c1ncc(C(=O)N2C[C@H]3C[C@H](Oc4ccccc4)C[C@H]3C2)cn1 | 8.214 |  |

| SMILES | Percent Effect (30.3 µM, […]) [%] | Percent Effect (30 µM, 30.03 µM) [%] |
| --- | --- | --- |
| CN1CCN(c2ncnc3c2CCN(S(=O)(=O)C2CC2)CC3)CC1.O=C(O)C(F)(F)F | -13.78 |  |
| Cc1ccsc1C(=O)NCc1ccnc(C2CCCOC2)n1 (stereo unspecified) | 54.51 |  |
| COc1ccc(C)cc1NC(=O)Nc1cnc(N2CCN(C)CC2)nc1 |  | 53.87 |
| CC(C)c1cc(C2CCN(C(=O)Cn3cnc4ccccc43)CC2)[nH]n1 |  | -44.45 |
| Cc1cc(C)c2cc(CNCc3ccco3)c3nn(C)c(=O)n3c2c1 | 8.532 |  |
| CS(=O)(=O)NCC1CCCN(C(=O)c2ccc(F)c(F)c2)C1 (stereo unspecified) | -25.29 |  |
| Cl.Fc1cccc(F)c1Cn1c(C2CCCNC2)cc2cccnc21 (stereo unspecified) | 11.23 |  |
| COc1cc(NC(=O)c2ccc(CN3CC[C@H](O)C3)cc2)cc(OC)c1 | 58.59 |  |
| CCN1CCCC(O)(c2nc(C)c(CCOc3ccccc3Cl)s2)CC1 (stereo unspecified) | 33.23 |  |
| COCCN1CCC(CNC(=O)C2(c3cccc(Cl)c3)CC2)C1 (stereo unspecified) | 10.42 |  |
| COc1ccc(CC(=O)N2Cc3nccn3CC(CN(C)C)C2)cc1.O=C(O)C(F)(F)F (stereo unspecified) |  | -47.37 |
| O=C(O)C(F)(F)F.O=C(O)C(F)(F)F.O=C(c1n[nH]c2c1CN(C1CCOC1)CC2)N1CCCC1 (stereo unspecified) | 8.032 |  |
| Cc1nc(CNC(=O)N2CCN(c3ccc(Cl)cn3)CC2)sc1C | 8.84 |  |
| CN1CCC(NC(=O)Cc2csc(C(C)(C)C)n2)CC1 | 4.768 |  |
| N#Cc1cccc(CN2CC[C@@H]3[C@@H]2CC(=O)N3Cc2cccnc2)c1.O=C(O)C(F)(F)F.O=C(O)C(F)(F)F |  | -2.932 |
| O=C(O)C(F)(F)F.O=C(O)C(F)(F)F.c1csc(CN2Cc3nc(CN4CCCC4)oc3C2)c1 | -24.4 |  |
| Fc1cccc(-c2nccnc2C2CCCNC2)c1 (stereo unspecified) | -21.91 |  |
| Cn1nc(C2CNCCO2)cc1CCOc1ccc(C(F)(F)F)cc1 (stereo unspecified) | 20.05 |  |
| CC(=O)N1CCC(NC(=O)Cc2csc(C(C)(C)C)n2)CC1 | -5.92 |  |
